Source: PubChem BioAssay
Most compounds without a hit are left out; they make up all but 1.7% or so of the library.
eIF4H inh – inhibitors of RNA binding by human eIF4H | Q15056 | eIF4H fluorescence polarization binding assay | inhibition, % at 35 µM | hit rate 0.94% among 290,000;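 also: calls also rest on retests at 20 µM and on dose response follow-up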
PABP FP inh – PABP-poly(A) binding inhibition; hit rate 1% among 290,000; PABP-poly(A) RNA binding, fluorescence polarization; AID 2014; calls only at 35 µM;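 also: calls also rest on retests at 20 µM and on dose response follow-up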
MLLE-PAM2 inh – inhibitors of microRNA-mediated deadenylation, human PABP1 MLLE binding. GST-MLLE / FITC-PAM2 fluorescence polarization. inhibition, % at 20 µM. AID 588489. hit rate 0.36% among 360,000; in the data active = inhibition above about 35%, passing the limit was not always enough
eIF4E 4G PPI – inhibitors of eIF4E and eIF4G interaction in translation initiation. P63073+Q04637. TR-FRET eIF4E-eIF4GI(517-606) binding, 2 h. inhibition, % at 21.7 µM. hit rate 0.37% among 220,000;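 active = inhibition above about 30%, limit read from the data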
EBV gp42 inh – blocks Epstein-Barr virus glycoprotein 42 binding; Q1HVG2; Fluorescence polarization binding assay, mP read-out; inhibition, % (tested at 21.74 µM); hit rate 0.42% among 220,000; AID 1085; in the data active = inhibition above about 50%
Target sequence (Q1HVG2 whole entry, looked up): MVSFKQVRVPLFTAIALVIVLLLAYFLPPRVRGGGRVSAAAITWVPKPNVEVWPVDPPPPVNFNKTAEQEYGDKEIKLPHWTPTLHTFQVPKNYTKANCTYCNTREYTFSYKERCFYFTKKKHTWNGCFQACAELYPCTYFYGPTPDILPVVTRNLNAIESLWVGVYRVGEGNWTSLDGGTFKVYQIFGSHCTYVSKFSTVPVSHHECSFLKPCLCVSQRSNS
Numbers stand for hits; – = inactive; ? = inconclusive; · = not tested or not shown; + = active, no number; [ ] = another dose, or the depositor's remark. Unless noted, no rule for the calls is given here.

SMILES	eIF4H inh	PABP FP inh	MLLE-PAM2 inh	eIF4E 4G PPI	EBV gp42 inh
O=C(CSc1nnc(CNc2ccccc2)o1)N1CCc2ccccc21	–	–	–	36	–
CC(C)NC(=O)c1cccc2c1-c1ccccc1C2=O	–	–	–	·	·
Cc1ccccc1-n1sc2cc(F)ccc2c1=O	–	–	–	51.8	–
COCCNC(=O)C1Nc2ccc(C(F)(F)F)cc2C2C=CCC12 (configuration not stated)	·	·	–	·	·
Cc1ccnc(NS(=O)(=O)c2ccc(C(C)(C)C)cc2)c1	–	–	·	–	–
O=C1CC(c2ccco2)CC(O)=C1C=Nc1cc(Cl)ccc1O (configuration not stated)	91.7	+	–	–	–
CC(C(=O)Nc1nncs1)N1C(=O)C2C3C=CC(C3)C2C1=O (configuration not stated)	?	+	–	–	–
Cc1cc(NS(=O)(=O)c2ccc(NC(=S)NC(=O)c3ccc(Br)cc3)cc2)no1	–	–	42	–	–
N#Cc1c(N)n(-c2ccc(C(=O)O)cc2)c2nc3ccccc3nc12	80	–	–	–	–
Cc1ccc(N2CSC3=C(C#N)C(c4cccs4)CC(=O)N3C2)cc1 (configuration not stated)	61	+	–	–	–
CN1/C(=C\C=N\O)C(C)(C)c2ccccc21	–	–	–	–	–
COc1ccc(NC(=S)NC(=O)c2csnn2)cc1	–	–	–	–	–
O=C(CNC(=O)c1ccccc1F)N/N=C/c1cc(Br)ccc1OC(=O)/C=C/c1ccco1	84	–	–	–	–
O=c1cc(CO)oc(C(Nc2ccccn2)c2ccsc2)c1O (configuration not stated)	71	+	·	–	–
Cc1ccc(C(=O)COC(=O)CCC(=O)Nc2ccccc2Cl)cc1[N+](=O)[O-]	4.8	+	–	–	–
O=C(Nc1ncc2c(n1)-c1ccccc1CC2)c1ccc(Cl)cc1	–	–	–	–	–
COc1ccc(Cc2c(-c3ccccc3)nc3c(C)cc(Br)cn23)c(C)c1	·	·	–	·	·
O=C(NCc1ccccc1CN1CCCC1)c1cccc(N2CCCC2=O)c1	·	·	–	·	·
CS(=O)(=O)c1ccc2nc(NC3(C(F)(F)F)N=C4SCCN4C3=O)sc2c1 (configuration not stated)	–	–	41.5	–	–
O=C(/C=C/c1ccco1)OCc1nnc(-c2ccccc2)o1	–	–	–	–	–
COC(=O)CNC(=O)CN1C(=O)N(c2ccccc2)C(N(O)C(=O)Nc2ccccc2)C1(C)C (configuration not stated)	–	–	–	–	–
Cn1cccc1/C=C1\SC(=O)N(c2ccc(O)cc2)C1=O	0.7	+	–	–	–
COc1ccc(C(=O)CSc2ccc(-c3ccccc3)nn2)cc1	–	–	–	–	–
Cc1ccccc1N=Cc1cc2c(cc1[N+](=O)[O-])OCO2	–	+	–	–	–
CC(C)N(Cc1ccccc1)C(=O)COC(=O)CCC(=O)c1ccc(F)cc1	·	·	–	·	·
SMILES	eIF4H inh	PABP FP inh	MLLE-PAM2 inh	eIF4E 4G PPI	EBV gp42 inh
Cc1ccc2c(c1)S/C(=C\c1cccc[n+]1C)N2CCO	–	+	–	·	·
CCC(C(=O)OCC(=O)NC1CCS(=O)(=O)C1)c1ccccc1 (configuration not stated)	·	·	–	·	·
O=C(CSc1nnc(NC(=O)C2CC2)s1)NCc1ccccc1	–	–	–	·	·
O=[N+]([O-])c1ccc2nc(N3CCCC3)sc2c1	–	+	–	·	·
COc1ccc(C(C)=O)cc1CN1C(=O)NC(c2ccccc2)(c2ccccc2)C1=O	–	–	–	·	·
Fc1ccc(-c2ccnc(=S)[nH]2)cc1	–	–	39	–	–
O=[N+]([O-])c1cccnc1-n1cnc2ccccc21	–	–	–	–	–
COc1ccc(CN(C)C(=O)c2ccccc2Sc2ccccc2C#N)c(OC)c1	–	–	–	·	·
CCOC(=O)c1ccc2c(c1)C1C=CCC1C(C(=O)O)N2 (configuration not stated)	92	+	·	47	84
Cc1ccccc1/C=N/Nc1nc2ccccc2[nH]1	–	–	–	–	–
C=CCn1c(C)cc(C(=O)CSc2nc3ccccc3o2)c1C	70.3	+	–	–	–
O=C(COC(=O)c1cnccn1)NC1CCCc2ccccc21 (configuration not stated)	·	·	–	·	·
O=c1[nH]ncn1-c1cccc(C(F)(F)F)c1	59	–	–	–	–
C/C(=N\Nc1ncnc2sc(C)c(C)c12)c1ccccn1	?	+	–	·	·
Cc1cc(C)n2nc(SCc3ccccc3)nc2n1	–	–	–	–	–
Cn1cccc1C(=O)OCC(=O)Nc1sccc1C#N	·	·	–	·	·
O=c1c2ccccc2sn1-c1ccccc1F	·	·	–	·	·
CCOC(=O)N1CCc2[nH]c3ccc(C)cc3c2C1	–	–	56	–	–
O=C(N/N=C/c1ccc([N+](=O)[O-])o1)c1sc2ccccc2c1Cl	72	–	–	–	–
CCNC(=S)NS(=O)(=O)c1ccc(CC)cc1	–	–	–	–	–
COCCN(CCOC)Cc1c(O)ccc2c1O/C(=C\c1ccc(C)o1)C2=O	51	–	–	·	·
Cc1ccc(-c2cc(C(=O)Nc3ccc(S(=O)(=O)Nc4nccs4)cc3)c3ccccc3n2)c(C)c1	60	+	–	–	–
C=C(C)C(=O)Nc1cccc(C2=NOC3(C2)C[C@H](C(N)=O)N(C(=O)c2ccccc2C(=O)c2ccccc2)C3)c1 (some centres not stated)	98	+	–	–	–
O=C(CSc1n[nH]c(=O)[nH]c1=O)Nc1ccc2c(c1)C(=O)c1ccccc1C2=O	97.7	+	–	–	63.6
O=C(/C=C/c1ccco1)NC1=NCCS1	?	+	–	–	–
SMILES	eIF4H inh	PABP FP inh	MLLE-PAM2 inh	eIF4E 4G PPI	EBV gp42 inh
COc1ccc(-n2c(C)cc(/C=C3/SC(=S)N(C)C3=O)c2C)cc1	–	–	–	–	61
O=C(N/N=C/c1ccccc1Cl)c1nc2ccc([N+](=O)[O-])cc2c(=O)[nH]1	–	–	–	–	97
Cc1ccc2[nH]c3c(c2c1)CN(C(=O)CN1CC(C)OC(C)C1)CC3 (configuration not stated)	?	?	–	–	–
Clc1ccc(-c2cn3cccnc3n2)cc1	–	–	–	–	–
Cc1ccccc1-n1c(SC/C(O)=C(\C#N)c2nc3ccccc3[nH]2)nnc1-c1ccncc1	–	–	–	–	–
C[n+]1ccc(C(=O)Nc2ccccc2Cl)cc1	–	+	–	·	·
CCOC(=O)CSc1ccc(S(=O)(=O)N2CCCC2)cc1[N+](=O)[O-]	+	+	–	–	–
N#Cc1c(SCC(=O)Nc2nncs2)sc2c(O)cc(=O)[nH]c12	101	+	–	·	·
CC(/C=C1\SC(=S)N(CCC(=O)Nc2ccccc2O)C1=O)=C\c1ccccc1	–	+	–	·	·
O=C(C[n+]1ccc(-c2ccccc2)cc1)Nc1ccc([N+](=O)[O-])cc1	–	–	–	·	·
